The values below come from PubChem BioAssay AID1347426 (Functional Genomics Laboratory (NCATS/FGL), 2020).

Hit rate of the full screen: of about 31,000 sequences, about 1,400 (4.5%) were called active. The entries come from a sample that favours actives as a whole. Unmarked numbers belong to inactive results.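 How the source made its calls: active means median seed-adjusted z-score above 1 or below -1; inactive means the rest.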

This experiment can be described thus: Novel Modifiers of Survival Motor Neuron (SMN) Protein: Gene Identification via Genome-wide siRNA Screen. The settings on record: HEK293T SMN2-luciferase reporter, siRNA knockdown, 72 h; actives lie on both sides. An excerpt:
Spinal muscular atrophy (SMA) is the most common neuromuscular autosomal recessive disorder and one of the leading genetic causes of infant death. SMA results from mutations inducing loss of function or deletion in the survival of motor neuron-1 gene (SMN1), leading to deficiency of the survival motor neuron (SMN) protein. Although a second nearly identical gene, SMN2, is retained in humans, its expression primarily produces an aberrantly spliced isoform that is largely unstable and quickly degraded. We performed a genome-wide RNAi screen using a cell-based reporter assay to identify genes and pathways that modulate SMN protein stability. The screen identified over 200 genes that led to the greatest increase or decrease in luciferase expression.
Using HEK293T cells stably expressing a luciferase reporter that combines the promoter and splicing based cassettes in tandem with the major portion of the native SMN2 cDNA with luciferase, we performed a genome-wide RNAi screen to identify modulators of SMN protein levels. Luciferase is expressed when full-length SMN protein is generated with luminescence signal proportional to SMN protein levels. Our luciferase-based reporter assay was used to screen Ambion Silencer Select Human Druggable Genome siRNA library (10418 genes, 3 unique siRNAs per gene) using lipid-based reverse transfection.
Briefly, 1 pmol of each siRNA was spotted to a well of a 384-well plate (Corning, Corning, NY) and 20 microL of serum-free DMEM containing […] of Lipofectamine RNAiMax (Life Technologies, Carlsbad, CA) was then added to each well. Transfected cells were maintained at 37 degrees C in 5% CO2 for 72 hours, 20 microL of ONE-Glo Reagent (Promega) was added to wells for luciferase quantification. Raw luminescence reads were normalized to Ambion(R) Silencer(R) Negative Control #2 siRNA, then log10 transformed. A robust statistical measure of median absolute deviation (MAD) to standardize siRNA activities from each screen. Common Seed Analysis was used to help prioritize clean hits as opposed to those appearing to arise from seed based off-target effects. Candidate modulators were defined as the genes having a MAD score greater than 1.0 or less than -1.0.
A general note: In a reporter assay the amount or activity of a reporter protein is the signal.
Consider GGACGAUGCUGAUACGGUATT against NOP2, for which the median seed-adjusted z-score is 1.15 (active).
Regarding UCCAGACUCUGGUCACCAATT against CREB3L1, the median seed-adjusted z-score is 0.708.
The same measure for GCAGAAAAGAACAACUUGUTT against RAB11B: -0.857.
In the case of GCAAGAUGCAUGCUCAUGATT against ZNF142 it was 0.111.
In the case of GGACCAUCGGGAUCAUCAATT against P2RX3, the median seed-adjusted z-score is -0.44.
In the case of CUAAGGAAGUAGUUGAUUATT against HADHB it was -0.188; in that of CAGUGGAAAUAAUUACGUUTT against MDH1B, -1.13 (active); in that of CGAUCACUUCCUACAGUCUTT against RGR, 0.217.
In the case of CGCAUACUCUCGCCCUGUATT against ZNHIT2 it was -0.339; in that of CAAUUUUGCAGGCAACUUUTT against SCYE1, 0.437.
The same measure for GCGGAGCAUUUGCAACAAATT against NR6A1: -0.287.
As to GGAGAGCUGUGAAAAGUCATT against CCR8, the median seed-adjusted z-score is -0.206.
For the sequence GGAAUGCUAUGAUAGACGATT against GNAQ, the median seed-adjusted z-score is -1.23 (active).
In the case of ACAUUUAGGUUGUAAACCATT against PLA2G12A it was 0.139.
The same measure for ACAUCUUCAAGGCCCUUUUTT against CTDSP2: 0.498; for CUAUAGAUGUGAUCAGUGUTT against ZNF32: 0.034.
In the case of GACUACGCCUUGAAGCUAATT against TAF6 it was -1.36 (active); in that of AGAGCGGUCUGACAGUGGATT against NUDT1, -0.175; in that of GAAUUUUGAUGGACAAGUUTT against RAG2, 0.138.
GCACUAAUCUGCAAACUGUTT against SPTB: the median seed-adjusted z-score was 0.153.
In the case of UCAACCUCAUGGACUUUAATT against SLC5A5 it was 1.01 (active); in that of GAUCCACCUUAUACUCAUATT against EPS8, 0; in that of GCUGGUUAGGAACCGCUCATT against ZNF579, -0.0604.
In the case of CCUUGUCACAGGUCAAUCATT against VWF it was 0.159; in that of GGACUUUGGUGUGAAUGAATT against ANXA1, -0.114; in that of GAACCUAUCUGAUCGGCAATT against RFX3, 0.17.
In the case of GAAUCUGUCUUAGAUCUCATT against PRDM2 it was 1.12 (active); in that of AGCCUGUAGCUUAAACUUATT against KCTD12, 0.431; in that of GCGUUAUCCUCACCUUCAATT against G6PD, 0.593.
As for GUUGAUAAGUUUUACCGAUTT against ADAM19, the median seed-adjusted z-score was 0.0996.
In the case of GCAUGGUACUCUAUAGUCUTT against FAT4 it was -0.363; in that of CGUACAUCCAGUGACCCUATT against MTMR4, -0.735.
Consider GGUUCUCAGGAGCACCAGATT against OASL, for which the median seed-adjusted z-score is 1.02 (active).
In the case of GGCUGCACAUAUACCUUAATT against RRN3 it was 0.0382.
The same measure for GGACCAUAAUCAAUGUAGATT against ZNF585A: -0.168; for GUGUGGUAGCUAUUGACAATT against TSC22D1: 0; for CUUGGACACUGAAAACGCATT against ITGAM: -1.56 (active).
In the case of GCUCAACAGUCCCUAGUUATT against RSC1A1 it was 0.438; in that of CACUUAUUCUGGUCCUUCATT against ELOVL3, 0.
As to CGCUGAAACACGUCCAUUUTT against CHAD, the median seed-adjusted z-score is 0.
In the case of GGAGAUUCAUUCUAACCAUTT against ADAMTS19 it was -0.39; in that of CUGAUGCUCUGUAUCCCAATT against TNRC4, 0.801.
Consider CACUUUUUAUAUUUACGUATT against TSPAN4, for which the median seed-adjusted z-score was 0.417.
As to CAAUGAACACUACUAACCATT against IL31RA, the median seed-adjusted z-score is 0.36.
In the case of GGUGAUGAGUGUUCCUACATT against KCNA4 it was -0.634.
The same measure for GGGUAAUUGGAACAUGUUUTT against RCN3: -2.44 (active); for GAUAUUCUCUGUGACGUGATT against BACH2: 0.
In the case of GCAGUUUCUUAACCACGUUTT against IFI16 it was -0.0178.
In the case of GCACAAGUGCUGAGCCAGATT against LENG9, the median seed-adjusted z-score is 0.607.
As for AGAUGAUUCUAGAAUCCAATT against STK32B, the median seed-adjusted z-score is 0.683.
The same measure for AGCGCGUCAUGAUGACCUATT against PER1: 0.176; for CUAUGUACCGCUUCACUGATT against MMP9: -1.15 (active).
The same measure for GAAGAUUGCUCAGCGAUUATT against PRPF3: -0.289; for CUAUGCCCGUGGUCACUAUTT against TUBA4A: -0.594.
The same measure for GCAGUUAGAUGUCAGGACATT against PPIA: 0.0169.
Take GCCCUCCUGUGCAACCAUATT against SPRR2G: the median seed-adjusted z-score is 0.358.
Take GGAGGGAUGGUUACUGUUATT against TOX4: the median seed-adjusted z-score is 0.
The same measure for GACCUCACGUUGUCGAAGATT against GTPBP4: 1.01 (active); for GGAACAGUCAUGCUGGAUATT against SLC4A7: 0.
In the case of GCUACUAACAUUACUCCAATT against FOLH1 it was 0.148; in that of CCAGCGAGCUGAUCCUCAATT against MYCN, 0.00242; in that of CGGGAGAAGUCCUACCUGUTT against KIF19, 0.342.
As for GCAAGGUCGUCAACCGCAATT against SAPS1, the median seed-adjusted z-score is 1.16 (active).
In the case of GAUUUUGUGCGAUCCAUAATT against CBARA1 it was -0.0426; in that of GAACAUGUCUUUAACGGAUTT against TJP2, 0.0668.
On to AGACCUCCUACGACAUUAATT against BOC, for which the median seed-adjusted z-score was -0.0192.
The same measure for CCAUUAACGAGCUGCUUAATT against PLK1: -2.57 (active); for CAAUCACCGCUGUGGUAAATT against UCP1: -0.0744; for CCAUCACGUUCAUUACCUUTT against GAN: -1.07 (active).
